TIM10 inh: inhibits growth of TIM10 yeast strain | S. cerevisiae TIM10 strain growth, BacTiter-Glo luminescence, 24 h | actives 1.4% (n = 330,000) | inhibition, % at 10 µM;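 active = inhibition of 40% or more at the single tested concentration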;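 note: wild-type TIM10 isogenic control strain grown at permissive 25 °C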
tim10-1 inh: inhibits growth of tim10-1 mutant yeast. S. cerevisiae tim10-1 ts strain growth, BacTiter-Glo, 24 h. inhibition, % at 20 µM. actives 2.2% (n = 330,000);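 active = inhibition of at least 40%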;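 note: mutant grown at 25 °C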
tim23-1 inh: inhibits growth of tim23-1 mutant yeast; S. cerevisiae tim23-1 growth, BacTiter-Glo luminescence, 24 h; inhibition, % at 20 µM; actives 1.3% (n = 330,000);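 active = growth inhibition of the mutant yeast at or above 50%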;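 note: temperature-sensitive mutant grown at 25 °C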
Beta2AR agonist: agonists of human beta-2 adrenergic receptor inducing internalization. Am2.2-beta2AR cells, FAP receptor internalization, flow cytometry. response, % (concentration not given with the values). P07550. actives 0.43% (n = 340,000);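 active = response above a set limit, near 3 SD of response in nonfluorescent compounds, cut at about 42% in these data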
Target sequence (P07550 whole entry, looked up): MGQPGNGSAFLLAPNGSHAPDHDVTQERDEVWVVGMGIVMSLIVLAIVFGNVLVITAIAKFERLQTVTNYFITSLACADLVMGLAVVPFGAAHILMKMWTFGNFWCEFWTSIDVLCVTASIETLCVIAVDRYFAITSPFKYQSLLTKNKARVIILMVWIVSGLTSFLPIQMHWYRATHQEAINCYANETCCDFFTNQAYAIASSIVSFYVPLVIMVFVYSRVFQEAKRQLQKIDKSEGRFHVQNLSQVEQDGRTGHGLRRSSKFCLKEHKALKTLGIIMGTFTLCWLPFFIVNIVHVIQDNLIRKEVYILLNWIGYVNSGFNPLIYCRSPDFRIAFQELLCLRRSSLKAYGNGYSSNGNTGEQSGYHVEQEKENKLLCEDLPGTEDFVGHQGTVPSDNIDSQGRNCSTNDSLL
PfHsp90 yeast 2: reduces growth (ATP signal) of yeast expressing P. falciparum Hsp90; S. cerevisiae expressing PfHsp90, BacTiter-Glo ATP, 48 h; yeast lacking PDR1 and PDR3 efflux regulators; inhibition, % at 9.4 µM; actives 0.32% (n = 310,000); AID 504621;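 active = every replicate shows inhibition above about 80%, whatever the replicate mean, limit read from the data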
Each line names hits and unclear results; the compound was inactive in the other large screens. Only some compounds are listed: those with a hit (about 3.8% of all), similar ones and a draw of the others.

O=Cc1ccc(OCc2nnc(-c3ccccc3Br)o2)cc1	none
Cc1ccc(S(=O)(=O)NC(=O)c2ccc(F)cc2)c(C)c1	none
Cc1ccc(C(C)C)c(OCc2ccc(C(=O)N/N=C/c3cccc(O)c3O)cc2)c1	PfHsp90 yeast 2 122 (no result: TIM10 inh, tim10-1 inh, tim23-1 inh)
COc1ccc(N(C(=O)c2ccncc2)S(=O)(=O)c2ccccc2)cc1	PfHsp90 yeast 2 194
Oc1cccc2ccc(/C=C/c3ccccc3Br)nc12	PfHsp90 yeast 2 98
COC(=O)c1ccc(COc2ccccc2/C=C/C(=O)c2ccc(OCC(=O)O)cc2)cc1	Beta2AR agonist 47
CCCn1c(CN2CCN(C(=O)c3ccco3)CC2)nc2cc(S(=O)(=O)N(C)C)ccc21	none
O=C(c1ccc(Cl)cc1)C1CCCN(Cc2cccn2-c2cccnc2)C1 (stereo not given)	none
O=C(O)CCCC(=O)NNc1nc(-c2ccccc2)c2cc(Cl)ccc2n1	none
Cn1cccc1C(=O)OCc1ccc(C(C)(C)C)cc1	none
O=C(c1cc(Cl)nc2ccccc12)N(Cc1nnc(-c2ccccc2Cl)o1)C1CC1	none
COc1ccc(NC(=O)C2CCCCN2S(=O)(=O)c2ccccc2)cc1S(=O)(=O)N1CCOCC1 (stereo not given)	none (no result: TIM10 inh, tim10-1 inh, tim23-1 inh, PfHsp90 yeast 2)
CC(C(=O)N1CCc2ccccc21)N(C)CC(=O)Nc1cccc(F)c1 (stereo not given)	none
C/C(CC(=O)Nc1cc(C)ccn1)=N\NC(=O)c1cccc(C)c1O	PfHsp90 yeast 2 101
O=C(OCc1ccccc1)c1ccc(NCc2cc(O)ccc2O)cc1	PfHsp90 yeast 2 108 (no result: TIM10 inh, tim10-1 inh, tim23-1 inh)
Cc1ccc(NC(=O)c2nc(S(=O)(=O)Cc3ccccc3)ncc2Cl)cc1	PfHsp90 yeast 2 104
O=C(c1ccc(-c2nnc(Nc3cccc(Cl)c3)c3ccccc23)cc1)N1C[C@H]2C[C@H](C1)c1cccc(=O)n1C2	Beta2AR agonist 74
C#CCOCCOCCOCCNc1nc(N2CCN(C(=O)[C@H](CCC(=O)O)n3cc([C@@H](N)[C@H](C)CC)nn3)CC2)nc(N2CCN(C(=O)[C@H](CCCCN)n3cc([C@@H](N)CC(N)=O)nn3)CC2)n1	none
COc1ccc(/C=C(/C(=O)c2cccs2)N2C=CC=CC2=C(C#N)C#N)cc1	Beta2AR agonist 77 (no result: TIM10 inh, tim10-1 inh, tim23-1 inh)
CCN1CCN(CCCNC(=O)c2cc3cc4ccc(OC)cc4nc3o2)CC1	none
O=C(O)c1ccc(N/N=C/c2ccc(-c3ccccc3)cc2)cc1	PfHsp90 yeast 2 98 (no result: TIM10 inh, tim10-1 inh, tim23-1 inh)
CCCC(=O)OCCNc1cc(SCc2ccco2)c2nonc2c1[N+](=O)[O-]	Beta2AR agonist 64
CN1CCC(N(C)C(=O)c2cc(S(=O)(=O)N(C)c3ccccc3)ccc2Cl)CC1	none
Cc1ccc(NC2=C/C(=N/S(=O)(=O)c3cccs3)c3ccccc3C2=O)cc1C	none (no result: TIM10 inh, tim10-1 inh, tim23-1 inh)
COc1cc(C2C(C#N)=C(N)Oc3cc(N)ccc32)cc(OC)c1OC (stereo not given)	Beta2AR agonist 50
CCN(c1ccccc1)S(=O)(=O)c1ccc(NC(=O)c2nc(S(C)(=O)=O)ncc2Cl)cc1	Beta2AR agonist 104
COc1ccccc1NS(=O)(=O)c1cc(C(=O)N2CC(C)CC(C)C2)ccc1C (stereo not given)	PfHsp90 yeast 2 102
COc1ccccc1CC(=O)Nc1ccc(S(=O)(=O)N2CC(C)CC(C)C2)cc1 (stereo not given)	none
CCNC(=O)c1cc2c(=O)n3cccc(C)c3nc2n(CCc2ccccc2)c1=N	Beta2AR agonist 89
Cc1cccn2c(=O)c3cc(C(N)=S)c(=N)n(CCCOC(C)C)c3nc12	Beta2AR agonist 71
O=C(Nc1ccc(C(F)(F)F)cc1)C1CCN(S(=O)(=O)c2ccc(N3CCCC3=O)cc2)CC1	none
COc1ccc(OC)c(CNS(=O)(=O)c2cc(CN3C(=O)c4cccnc4C3=O)ccc2OC)c1	none
COc1ccc(-c2cc(-c3nc4ccccn4c3NCc3ccccc3)ccc2OC)cc1	Beta2AR agonist 66
CCCCNC(=O)c1cc2c(=O)n3cccc(C)c3nc2n(Cc2ccccc2)c1=N	Beta2AR agonist 87
O=C(OCN1C(=O)c2ccccc2C1=O)C1CCCCC1	none
Cc1nc2ccccc2c2oc(C(=O)N3CCN(c4ccc([N+](=O)[O-])cc4)CC3)cc12	Beta2AR agonist 51
CCN(CCO)C1CC(=O)N(c2ccccc2C)C1=O (stereo not given)	PfHsp90 yeast 2 124
Cc1cc(C(=O)Cn2ncc(Cl)c(Cl)c2=O)c(C)n1CC(F)(F)F	Beta2AR agonist 43
O=C(c1ccc(F)c(F)c1)N1CCC2(CC1)NCCc1[nH]cnc12	none
COC(=O)c1ccc(N2C(=O)CC(N(C)Cc3ccccc3)C2=O)cc1 (stereo not given)	PfHsp90 yeast 2 104
COc1ccc2[nH]cc(CCNC(=O)COc3cc(C)cc4oc(=O)cc(C)c34)c2c1	none
O=C1CCN(C(=O)c2cccs2)c2ccccc21	none
